From PubChem BioAssay (Tox21) come the findings set out here.

The structures appear in SMILES notation. Results filed as inconclusive are left out. Activity calls are given as the source filed them. Unless noted, calls follow the shape of the dose curve; as a rule, active = well fitted curve in the direction sought with a large enough effect in the repeat runs; inconclusive = weak or mixed curves; inactive = no such curve, though single readings can be large; an effect the other way counts as inactive or inconclusive.

Test [1] in a line: qHTS assay to identify aromatase inhibitors - cell viability counter screen (AID 743084).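 Also: cells stimulated with testosterone during compound exposure; nearly all actives have a fitted effect of over 55% in size.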 Also: potency is read from the fitted curve at half-maximal effect.
In test [2] the target is Aryl hydrocarbon receptor (Homo sapiens) (UniProt P35869). As to the kind of experiment: qHTS assay to identify small molecule that activate the aryl hydrocarbon receptor (AhR) signaling pathway (AID 743085). Also: nearly all actives have a fitted effect of over 15% in size. Also: potency is read from the fitted curve at half-maximal effect.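 As to activation: HG2L7.5c1 human HepG2 liver cells with stably integrated DRE-driven firefly reporter; series mostly up to about 70 µM.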 In a few lines: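 HepG2 cells (HG2L7.5c1) stably carrying a firefly luciferase reporter driven by 20 dioxin responsive elements were exposed to compound for 24 h at 37C after a 5 h settling period; luminescence rise (ONE-Glo) indicated activation.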

Test [3] can be described thus: qHTS assay to identify small molecule that activate the aryl hydrocarbon receptor (AhR) signaling pathway - cell viability counter screen (AID 743086).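 Also: HepG2 liver cells carrying the AhR DRE luciferase reporter; series mostly up to about 70 µM; nearly all actives have a fitted effect of over 45% in size.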 In a few lines:
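HepG2-AhR-luc (HG2L7.5c1) cells, 4000/well, were preincubated 5 h at 37C, exposed to compound in qHTS format for 24 hr at 37C, then given CellTiter-Fluor for 30 min; viability was read as fluorescence in the reporter wells.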

The target of test [4] is Peroxisome proliferator-activated receptor gamma (Homo sapiens) (UniProt P37231). As to the kind of experiment: qHTS assay to identify small molecule agonists of the peroxisome proliferator-activated receptor gamma (PPARg) signaling pathway (AID 743094; active = well fitted activation curve with a large enough effect in the signal ratio in the repeat runs, not every such curve was filed as active; the % refers to the signal ratio). The method in brief: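 Agonism was assessed in a beta-lactamase reporter system, HEK293H cells with a stably integrated UAS-bla construct under PPARg control; the 17 h treatment at 37C preceded a 1 h room-temperature FRET substrate read.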

Test [5] has the same target. As to the kind of experiment: qHTS assay to identify small molecule antagonists of the peroxisome proliferator-activated receptor gamma (PPARg) signaling pathway (AID 743191; calls by dose curve; also: series mostly up to about 63 µM; nearly all actives have a fitted effect of over 30% in size). The method in brief: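 GeneBLAzer PPARg UAS-bla HEK293H cells carrying a UAS-driven beta-lactamase reporter were plated at 3000 cells/well, preincubated 5 h at 37C, then given compound for 17 h at 37C; LiveBLAzer B/G FRET substrate was read after 1 h at room temperature.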

A short description of test [6]: qHTS assay to identify small molecule antagonists of the peroxisome proliferator-activated receptor gamma (PPARg) signaling pathway - cell viability counter screen (AID 743194). Also: nearly all actives have a fitted effect of over 55% in size. In a few lines: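 PPARg-UAS-bla HEK293H cells were plated, rested 5 h at 37 C, then treated with compounds plus rosiglitazone (50 nM final) for 17 h at 37 C; viability was then read by CellTiter-Glo luminescence after 30 min at room temperature.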

Test [7] is described as follows: qHTS assay for small molecule agonists of the antioxidant response element (ARE) signaling pathway (AID 743202; active = well fitted activation curve with a large enough effect in the signal ratio in the repeat runs, not every such curve was filed as active; the % refers to the signal ratio). In a few lines: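 Following a 16 h, 37 C exposure of reporter HepG2 cells (ARE-driven beta-lactamase, 2,000 cells/well) to compounds, FRET substrate was applied for 2 h at room temperature and fluorescence intensity recorded.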
The nature of test [8]: qHTS assay for small molecule agonists of the antioxidant response element (ARE) signaling pathway - cell viability counter screen (AID 743203; calls by dose curve; also: nearly all actives have a fitted effect of over 55% in size). In a few lines:
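ATP content via CellTiter-Glo luminescence served as the viability measure. Cells: ARE-bla HepG2, 2,000 per well. Exposure: 16 hrs, 37C/5% CO2.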

Test [9] in a line: qHTS assay for small molecule activators of the heat shock response signaling pathway (AID 743210; active = well fitted activation curve with a large enough effect in the signal ratio in the repeat runs, with a control signal flat, not every such curve was filed as active; the % refers to the signal ratio; also: series mostly up to about 63 µM). The method in brief: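 Heat shock element–beta-lactamase HeLa reporter cells; qHTS with compounds for 5 h at 37 C; detection by FRET substrate fluorescence after 2.5 h at RT.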
The nature of test [10]: qHTS assay for small molecule activators of the heat shock response signaling pathway - cell viability counter screen (AID 743209). Also: nearly all actives have a fitted effect of over 50% in size. Also: potency is read from the fitted curve at half-maximal effect. The method in brief:
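Compounds dissolved in DMSO were added to overnight-plated HSE-bla HeLa cells and left 5 h at 37 C. Cell viability was quantified by luminescence using CellTiter-Glo.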

Aryl hydrocarbon receptor (Homo sapiens), sequence (P35869 whole entry, looked up): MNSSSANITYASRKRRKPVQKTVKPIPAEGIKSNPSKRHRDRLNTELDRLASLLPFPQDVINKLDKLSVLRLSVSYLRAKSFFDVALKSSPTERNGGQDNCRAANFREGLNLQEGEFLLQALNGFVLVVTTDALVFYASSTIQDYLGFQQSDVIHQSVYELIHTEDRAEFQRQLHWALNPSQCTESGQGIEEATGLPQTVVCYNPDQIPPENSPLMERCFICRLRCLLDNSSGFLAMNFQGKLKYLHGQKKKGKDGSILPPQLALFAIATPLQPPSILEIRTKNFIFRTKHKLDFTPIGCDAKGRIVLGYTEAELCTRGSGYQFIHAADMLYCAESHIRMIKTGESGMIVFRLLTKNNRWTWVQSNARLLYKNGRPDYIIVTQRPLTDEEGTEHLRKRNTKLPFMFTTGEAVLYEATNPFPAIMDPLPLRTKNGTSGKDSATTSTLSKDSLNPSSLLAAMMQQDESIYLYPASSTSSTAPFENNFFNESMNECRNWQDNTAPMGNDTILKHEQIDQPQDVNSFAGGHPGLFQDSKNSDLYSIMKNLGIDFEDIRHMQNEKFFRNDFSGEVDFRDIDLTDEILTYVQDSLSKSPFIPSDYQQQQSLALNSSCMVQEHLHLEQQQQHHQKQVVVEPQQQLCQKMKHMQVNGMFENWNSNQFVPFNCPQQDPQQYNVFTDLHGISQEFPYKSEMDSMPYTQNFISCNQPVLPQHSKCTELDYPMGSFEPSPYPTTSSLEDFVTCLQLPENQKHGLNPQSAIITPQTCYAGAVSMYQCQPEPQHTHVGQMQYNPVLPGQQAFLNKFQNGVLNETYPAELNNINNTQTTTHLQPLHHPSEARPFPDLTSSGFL
Peroxisome proliferator-activated receptor gamma (Homo sapiens), sequence (P37231 whole entry, looked up): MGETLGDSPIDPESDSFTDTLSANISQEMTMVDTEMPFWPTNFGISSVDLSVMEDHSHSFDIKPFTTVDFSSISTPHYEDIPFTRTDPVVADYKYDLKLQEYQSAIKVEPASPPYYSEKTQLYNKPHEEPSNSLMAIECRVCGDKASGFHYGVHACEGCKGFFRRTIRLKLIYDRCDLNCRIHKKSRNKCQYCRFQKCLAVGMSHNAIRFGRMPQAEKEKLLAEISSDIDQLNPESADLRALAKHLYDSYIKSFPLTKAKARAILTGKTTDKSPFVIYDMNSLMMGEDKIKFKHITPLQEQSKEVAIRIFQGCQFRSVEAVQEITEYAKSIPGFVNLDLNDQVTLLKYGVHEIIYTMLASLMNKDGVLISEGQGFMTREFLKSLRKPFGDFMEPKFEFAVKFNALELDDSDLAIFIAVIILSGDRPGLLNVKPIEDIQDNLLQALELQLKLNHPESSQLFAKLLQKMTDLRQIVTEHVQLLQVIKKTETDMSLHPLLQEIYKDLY

As to `O=C(/C=C/c1ccc([N+](=O)[O-])cc1)c1ccccc1`, the Potency result in test [1], in [2], in test [3], in test [5], in test [6] and in test [7] was “inactive” throughout. Further, the Potency entry in test [8] and in test [9] was “inactive” throughout. Also, the molecule was called inactive in [4].
With `CCCCCCOC(=O)CCCCC`, the Potency result in test [1], in test [2], in test [3], in [5], in test [6] and in test [7] was “inactive” throughout. In addition, the Potency result in test [8], in test [10] and in [9] was “inactive” each time. Moreover, in test [4], the result was inactive.
`O=C(O)c1cc(Cl)cc(Cl)c1O`: the Potency result in test [1], in test [2], in test [3], in test [5], in test [6] and in test [7] was “inactive” throughout. Moreover, the Potency result in test [10] and in test [9] was “inactive” throughout. The molecule was called inactive in [4].
`Cc1ccc(S(=O)(=O)NC(=O)NC2CCCCC2)cc1`: the Potency result in test [1], in test [2], in [3], in test [5], in test [6] and in test [7] was “inactive” each time. Moreover, the Potency result in test [8], in test [10] and in [9] was “inactive” in each case. In addition, in test [4], the molecule was classed as inactive.
`CC(=O)OCC(C)C`: the Potency result in [1], in test [2], in test [3], in test [5], in test [6] and in test [7] was “inactive” throughout. Besides, the Potency result in [8], in test [10] and in test [9] was “inactive” throughout. Further, in test [4], the molecule was called inactive.
For the molecule `CCN(CC)CCOC(=O)C(c1ccccc1)c1ccccc1`, the Potency result in test [1], in [2], in [3], in test [5], in test [6] and in [7] was “inactive” throughout. Moreover, the Potency result in test [8], in test [10] and in test [9] was “inactive” each time. For the same molecule, the call in test [4] was inactive.
Take `CC(=O)OCCC(C)CC(C)(C)C` (configuration not stated): the Potency result in test [1], in test [2], in test [3], in [5], in test [6] and in test [7] was “inactive” each time. Moreover, the Potency entry in test [8], in test [10] and in [9] was “inactive” in each case. In [4], the molecule was classed as inactive.
Regarding `CCCCCCCCCCCCCCCC(=O)OCC`, the Potency entry in test [1], in test [2], in test [3], in [5], in test [6] and in [8] was “inactive” throughout. Moreover, the Potency result in [10] and in test [9] was “inactive” throughout. Also, the molecule was called inactive in test [4].
Consider `O=C(NC(Cc1cc(=O)[nH]c2ccccc12)C(=O)O)c1ccc(Cl)cc1` (configuration not stated), for which the Potency result in test [1], in test [2], in test [3], in test [5], in test [6] and in test [7] was “inactive” each time. For the same molecule, the Potency entry in test [8], in [10] and in [9] was “inactive” each time. Besides, the molecule was called inactive in test [4].
For the molecule `CCC(CO)(CO)CO`, the Potency result in test [1], in test [2], in test [3], in test [5], in test [6] and in test [7] was “inactive” in each case. Besides, the Potency result in test [8], in test [10] and in [9] was “inactive” in each case. Moreover, in test [4], the outcome was inactive.
For `CCCCCCCC/C=C\CCCCCCCC(=O)OCCO`, the Potency entry in test [1], in [2], in test [3], in [5], in test [6] and in test [8] was “inactive” in each case. Further, in [4], the molecule was classed as inactive. Moreover, in test [10], the Potency was 64.9 µM (active).
Regarding `Nc1ccc(NC(=O)c2ccc(N)cc2)cc1`, the Potency in [1] was 54.5 µM (active). Besides, the Potency entry in test [2], in test [3], in test [5], in test [6], in test [7] and in test [10] was “inactive” in each case. Moreover, the Potency entry in test [9] was “inactive”. In addition, the outcome in test [4] was inactive.
On to `CCC(CO)(CO)[N+](=O)[O-]`, for which the Potency entry in [1], in test [2], in [3], in [5], in test [6] and in test [7] was “inactive” throughout. The Potency result in [8], in [10] and in test [9] was “inactive” each time. Besides, in [4], the molecule was called inactive.
Turning to `CC(C)(C(=O)c1cccnc1)c1cccnc1`, the Potency entry in test [1], in test [2], in test [3], in test [5], in test [6] and in test [7] was “inactive” each time. The Potency result in test [8], in test [10] and in [9] was “inactive” in each case. Besides, the molecule was classed as inactive in [4].
As for `O=S(=O)(Cl)c1c(Cl)cccc1Cl`, the Potency result in test [1], in [2], in test [3], in [5], in test [6] and in [7] was “inactive” in each case. The Potency entry in [8], in [10] and in test [9] was “inactive” in each case. Besides, the outcome in [4] was inactive.
Consider `CC(=O)c1ccc[nH]1`, for which the Potency entry in test [1], in [2], in [3], in [5], in test [6] and in test [7] was “inactive” in each case. For the same molecule, the Potency result in test [8], in [10] and in [9] was “inactive” throughout. The outcome in test [4] was inactive.
On to `CC(C)c1ccc(C(=O)N=C(N)N)cc1S(C)(=O)=O`, for which the Potency entry in test [1], in test [2], in test [3], in test [5], in test [6] and in test [7] was “inactive” in each case. Besides, the Potency entry in test [8], in [10] and in [9] was “inactive” in each case. The result in test [4] was inactive.
As for `CCCCCCCC(=O)OCCCCCC`, the Potency result in [1], in [2], in test [3], in test [5], in test [6] and in test [7] was “inactive” each time. Moreover, the Potency result in test [8], in [10] and in test [9] was “inactive” throughout. The call in test [4] was inactive.
Take `CC12CC3CC(C)(C1)CC(N)(C3)C2`: the Potency result in test [1], in [2], in [3], in test [5], in [6] and in test [7] was “inactive” in each case. For the same molecule, the Potency entry in test [8], in [10] and in test [9] was “inactive” in each case. Further, the outcome in test [4] was inactive.
In the case of `COc1ccc(C(=O)NCc2ccc(OCCN(C)C)cc2)cc1OC`, the Potency result in [1], in test [2], in [3], in [5], in test [6] and in test [7] was “inactive” in each case. For the same molecule, the Potency entry in test [8], in test [10] and in test [9] was “inactive” in each case. For the same molecule, the molecule was called inactive in test [4].
Regarding `O=C(c1ccccc1)C1CCC1`, the Potency result in test [1], in test [2], in test [3], in test [5], in test [6] and in test [7] was “inactive” in each case. For the same molecule, the Potency entry in test [8] and in test [10] was “inactive” throughout. In addition, in [4], the call was inactive.
For the molecule `CCc1ccc(C)cc1`, the Potency entry in test [1], in [2], in test [3], in test [5], in test [6] and in [7] was “inactive” in each case. Also, the Potency entry in test [8], in test [10] and in test [9] was “inactive” each time. For the same molecule, the outcome in test [4] was inactive.
`CC(C)N(C)C`: the Potency result in test [1], in [2], in test [3], in test [5], in test [6] and in [7] was “inactive” throughout. Moreover, the Potency entry in test [10] and in test [9] was “inactive” throughout. In test [4], the molecule was called inactive.
Regarding `Nc1nc2ccc(OC(F)(F)F)cc2s1`, the Potency entry in test [1], in test [3], in test [5], in [6], in test [7] and in [8] was “inactive” throughout. Also, the Potency entry in test [10] and in test [9] was “inactive” in each case. Further, the Potency in test [2] was 10.6 µM (active). For the same molecule, in test [4], the call was inactive.
